Assay [1] deals with Cellular tumor antigen p53 (Homo sapiens) (UniProt P04637). As to the kind of experiment: Primary qHTS for small molecule compounds that upregulate eGFP-tagged delta133p53alpha (in N-terminal) cells. (AID 2060322). Also: nearly all actives have a fitted effect of over 75% in size. Also: potency is read from the fitted curve at half-maximal effect.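 As to activation: series mostly up to about 56 µM; 0% = DMSO vehicle and 100% = reference activator.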 Particulars: NCI-H358 eGFP-delta133p53alpha fluorescence, 24 h; activation: hits give high values. An outline of the steps:
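NCI-H358 cells pre-induced 24 h with 10 ng/ml doxycycline to express N-terminal eGFP-delta133p53alpha, then dosed 24 h at 37C without doxycycline; fixed, Hoechst-stained, GFP intensity by laser scanning cytometry, normalized to DMSO (0%) and 57.5 uM 5-azacytidine (100%).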
A general note: Quantitative high-throughput screening tests each substance at several concentrations.

The target in assay [2] is Aldehyde dehydrogenase, mitochondrial (Homo sapiens) (UniProt P05091). As to the kind of experiment: qHTS for Inhibitors of the Aldehyde Dehydrogenase Family (ALDH2) Primary screen (AID 2061308).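 Also: plate controls were vehicle for no effect and reference inhibitor for full effect; nearly all actives have a fitted effect of over 55% in size.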
The target of assay [3] is Retinaldehyde dehydrogenase 3 (Homo sapiens) (UniProt P47895). As to the kind of experiment: qHTS for Inhibitors of the Aldehyde Dehydrogenase Family (ALDH1A3) Primary screen (AID 2061315).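 Also: plate controls were DMSO vehicle for no effect and reference inhibitor for full effect.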

Where “and” joins values, the source holds several entries; their conditions need not be identical. Identical values can stand only once. Results filed as inconclusive are left out. A number with no mark means an inactive call. Calls of active or inactive are those of the source. Calls follow the shape of the dose curve; as a rule, active = well fitted curve in the direction sought with a large enough effect; inconclusive = small, poorly fitted or top-dose-only effect, or another doubt; inactive = no such curve, though single readings can be large; an effect the other way counts as inactive or inconclusive.

Chain of Cellular tumor antigen p53 (Homo sapiens) (P04637 whole entry, looked up): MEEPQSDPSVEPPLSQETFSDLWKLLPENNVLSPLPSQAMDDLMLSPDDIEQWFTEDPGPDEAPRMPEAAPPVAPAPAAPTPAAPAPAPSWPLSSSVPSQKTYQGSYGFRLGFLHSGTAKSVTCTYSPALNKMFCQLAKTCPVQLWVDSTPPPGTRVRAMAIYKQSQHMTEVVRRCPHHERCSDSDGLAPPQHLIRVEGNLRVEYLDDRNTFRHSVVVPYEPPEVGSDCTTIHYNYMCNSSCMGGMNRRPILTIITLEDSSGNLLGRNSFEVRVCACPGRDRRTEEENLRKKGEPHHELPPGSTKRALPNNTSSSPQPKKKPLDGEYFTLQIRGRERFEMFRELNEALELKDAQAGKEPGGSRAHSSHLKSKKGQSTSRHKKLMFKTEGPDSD

Regarding `CC1(C)CC[C@]2(C(=O)O[C@@H]3O[C@H](CO[C@@H]4O[C@H](CO)[C@@H](O)[C@H](O)[C@H]4O[C@@H]4O[C@H](CO)[C@@H](O)[C@H](O)[C@H]4O)[C@@H](O)[C@H](O[C@@H]4O[C@H](CO)[C@@H](O)[C@H](O)[C@H]4O)[C@H]3O)CC[C@]3(C)C(=CCC4[C@@]5(C)CC[C@@H](O)[C@@](C)(C(=O)O[C@@H]6O[C@H](CO)[C@@H](O)[C@H](O)[C@H]6O)C5CC[C@]43C)[C@@H]2C1` (stereo partly drawn), the activation in assay [1] is -7.63%. Also, the activity change, negative = inhibition was 5.56% [at 11.2 µM] in assay [2] and 9.33% [at 11.2 µM] in assay [3].
For `CC(C)=CCC[C@](C)(O[C@@H]1O[C@H](CO[C@@H]2O[C@@H](CO)[C@H](O)[C@H]2O[C@@H]2OC[C@@H](O)[C@H](O)[C@H]2O)[C@@H](O)[C@H](O)[C@H]1O)[C@H]1CC[C@]2(C)[C@@H]1[C@H](O)CC1[C@@]3(C)CC[C@H](O[C@@H]4O[C@H](CO)[C@@H](O)[C@H](O)[C@H]4O[C@@H]4O[C@H](CO)[C@@H](O)[C@H](O)[C@H]4O)C(C)(C)C3CC[C@]12C` (stereo partly drawn), the activation in assay [1] was -6.87%. Moreover, the activity change, negative = inhibition was 1.66% [at 11.2 µM] in assay [2] and 19.1% [at 11.2 µM] in assay [3].
For `CC1C2=CC(=O)OC2(O)CC2C1C(O)CC1C(C)(CO)CCCC21C` (stereo not drawn), the activation in assay [1] is -9.16%. The Potency entry in assay [2] and in assay [3] was “inactive” throughout.
For the compound `C=C1CCC2C(C)(C)CCC[C@]2(C)[C@H]1C/C=C(\CO)C(=O)C(=O)O` (stereo partly drawn), the activation in assay [1] was -6.87%. Besides, the Potency result in assay [2] and in assay [3] was “inactive” in each case.
As for `N[C@H]1C[C@H]1c1ccc(-c2cccc(O)c2)cc1`, the activation in assay [1] was 1.67%. In addition, the Potency entry in assay [2] and in assay [3] was “inactive” in each case.
On to `CC1OC(OC2C(C)OC(OC3C(OC(=O)/C=C/c4ccc(O)cc4)C(CO)OC(OC4(COC(=O)/C=C/c5ccc(O)cc5)OC(CO)C(O)C4O)C3OC3OCC(O)(CO)C3O)C(O)C2O)C(O)C(O)C1O` (stereo not drawn), for which the activation in assay [1] is 14.5%. Besides, the Potency result in assay [2] and in assay [3] was “inactive” in each case.
Consider `CC1=C2[C@@H]([C@H](C)CC[C@H]2/C=C(\C)C(=O)O)[C@H](O)C1`, for which, in assay [1], the activation was -10.7%. Further, the Potency entry in assay [2] and in assay [3] was “inactive” in each case.
In the case of `CO[C@H]1C=C2C(CC[C@H](O[C@@H]3O[C@H](CO)[C@@H](O)[C@@H](O)[C@H]3O)C2(C)C)[C@]2(C)CC[C@]3(C)C([C@H](C)C(O)C(C=C(C)C)O[C@@H]4O[C@H](CO)[C@@H](O)[C@@H](O)[C@H]4O)CC[C@@]3(C)C12` (stereo partly drawn), the activation in assay [1] was 0.763%. Moreover, the Potency result in assay [2] and in assay [3] was “inactive” throughout.
On to `C[C@@H]1CC[C@]2(C(=O)O)CC[C@]3(C)C(=CCC4[C@@]5(C)C[C@@H](O)[C@@H](O)C(C)(C)C5CC[C@]43C)C2[C@]1(C)O` (stereo partly drawn), for which the activation in assay [1] is -5.36%. Also, the Potency entry in assay [2] and in assay [3] was “inactive” throughout.
For `Cc1csc(NC(=O)c2ccc(COc3cccc(Cl)c3)o2)n1`, the activation in assay [1] was -9.67%. The Potency result in assay [2] and in assay [3] was “inactive” throughout.
With `C/C(=C\C=C\C(C)C1CCC2(C)C3CCC4C(C)(C)C(=O)CCC45CC35CCC12C)C(=O)O` (stereo not drawn), in assay [1], the activation was 5.36%. Moreover, the Potency result in assay [2] and in assay [3] was “inactive” each time.
For `CC1=CC[C@]2(C(=O)O[C@@H]3O[C@H](CO[C@@H]4O[C@H](CO)[C@@H](O[C@@H]5O[C@@H](C)[C@H](O)[C@@H](O)[C@H]5O)[C@H](O)[C@H]4O)[C@@H](O)[C@H](O)[C@H]3O)CC[C@]3(C)C(CCC4[C@@]5(C)C[C@@H](O)[C@H](O)[C@@](C)(CO)C5CC[C@]43C)C2C1C` (stereo partly drawn), the activation in assay [1] was -13%. Further, the Potency entry in assay [2] and in assay [3] was “inactive” in each case.
Consider `COC(=O)c1[nH]c(=O)c2ccccc2c1-c1ccc[nH]1`, for which, in assay [1], the activation is -11.6%. Moreover, the Potency entry in assay [2] and in assay [3] was “inactive” in each case.
For `C=C(C)C(=O)O[C@H]1[C@H]2C(=C)C(=O)O[C@@H]2C[C@@H](C)/C=C\C(=O)[C@](C)(O)[C@@H]1OC(C)=O`, in assay [1], the Potency was 4.65 µM (active). The Potency result in assay [2] and in assay [3] was “inactive” in each case.
On to `O=C1C=CC2OC(c3ccccc3)C(O)C2O1` (stereo not drawn), for which, in assay [1], the Potency is 30.1 µM (active). Further, the Potency result in assay [2] and in assay [3] was “inactive” throughout.
Regarding `C=C1C(=O)OC2C1C(O)CC1(C)C(O)CCC(C=O)C21` (stereo not drawn), in assay [1], the activation is 13.4%. Further, the Potency entry in assay [2] and in assay [3] was “inactive” each time.
Turning to `CC(=O)C1=C(C)N(c2cccc(C(F)(F)F)c2)C(=O)N[C@H]1c1ccc(C#N)nc1`, the activation in assay [1] is -3.67%. Also, the Potency entry in assay [2] and in assay [3] was “inactive” each time.
With `CC1=C(C)C(=O)OC(C(C)(O)C2CCC3C4CC=C5CC(OC6OC(COC7OC(CO)C(O)C(O)C7O)C(O)C(O)C6O)CC(O)C5(C)C4CCC32C)C1` (stereo not drawn), in assay [1], the activation was -6.87%. Also, the Potency entry in assay [2] and in assay [3] was “inactive” throughout.
Take `OC(CN1CCN(c2cccc(Cl)c2)CC1)C(c1ccccc1)c1ccccc1` (stereo not drawn): the activation in assay [1] was -15.1% and 17%. Also, the Potency result in assay [2] and in assay [3] was “inactive” each time.
Consider `Nc1nc2c(ncn2[C@@H]2O[C@@H]3COP(=O)(O)O[C@H]3[C@H]2O)c(=O)[nH]1`, for which, in assay [1], the activation is 12.3%. Further, the Potency result in assay [2] and in assay [3] was “inactive” each time.
As to `C=C[C@H]1[C@H](O[C@@H]2O[C@H](CO[C@@H]3OC[C@](O)(CO)[C@H]3O)[C@@H](O)[C@H](O)[C@H]2O)OC=C2C(=O)OCC[C@H]21`, the activation in assay [1] was 5.36%. The Potency result in assay [2] and in assay [3] was “inactive” in each case.
